Pf Dd2 growth – inhibitors of Plasmodium falciparum Dd2 growth; P. falciparum Dd2 growth, SYBR Green, 72 h; Potency, µM (doses to about 28.9 µM), for the others: at the top dose activity, negative = inhibition, actives largely listed as inhibitors; 120,000 compounds, 4.3% hits; AID 1347417; active = well fitted inhibition curve with a large enough effect;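 also: plate controls were DMSO vehicle for no effect and reference drug for full effect; nearly all actives have a fitted effect of over 65% in size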
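Infected erythrocytes (Dd2, 0.3% parasitemia, 2.5% hematocrit final) are added to compound in RPMI-1640/Albumax II medium, grown 72 h at 37C in low oxygen, then lysed with saponin/Triton-X containing SYBR Green and read by fluorescence.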
The depositor's hits bear a star; i = inactive; [ ] = another dose, or the depositor's remark. The full list was thinned out, with hits kept by preference. Potency is read from the fitted curve at half-maximal effect.

SMILES	Pf Dd2 growth
C#CCNC(=O)c1nc(-c2ccc(Cl)cc2Cl)c2ccccn12	-6.3%
Cc1ccc(C(=O)N2CC3(Cc4ccccc4N([S+](C)(=O)[O-])C3)C2)cc1	-26.3%
COc1ccc(CCN(Cc2ccccc2F)CC2(O)CCCNC2)cc1 (stereo unspecified)	12.6µM*
Cc1ccsc1CN(Cc1ccc(CN(C)S(C)(=O)=O)o1)CC(C)C	8.91µM*
COC(=O)[C@@H]1Cc2ncn(Cc3ccc(Cl)cc3)c2CN1Cc1cccc(C#N)c1	11.2µM*
COC(=O)c1c(NC(=O)c2ccc(S(=O)(=O)N(C)C3CCCCC3)cc2)sc2c1CCN(C)C2	8.91µM*
CN1CC(=O)N(c2ccccc2)Cc2c(NCCOc3ccccc3)ncnc21	i
COc1ccc(NS(=O)(=O)c2ccc(NC(=O)N3CCCC3)cc2)cc1	56.9%
CC(C)CC(=O)NCCc1noc(-c2ccncc2)n1	-7.1%
COc1cccc(CNC(=O)c2ccc(-c3nc(COc4ccccc4)c(C)o3)cc2)c1	8.0%
Cc1cnc(C2CCOCC2)n1C1CCCN(C(=O)c2cccs2)C1 (stereo unspecified)	-9.7%
Cc1cccc(CCNC(=O)c2nn(C)c3c2CSc2ccccc2-3)c1	-7.7%
O=C(NC1CCN(c2cc(-c3ccc(Cl)cc3)[nH]n2)C1)c1ccc2[nH]ccc2c1 (stereo unspecified)	i
O=C1COCCN1C1CCN(Cc2ccsc2)CC1	14.7%[44.1 µM]
CC(C)CN(CCNC(=O)c1cn(C)c2ccc(S(=O)(=O)N3CCOCC3)cc2c1=O)CC(C)C	i
O=C(Nc1ccc(F)cc1F)N1CCC(OC2CCN(Cc3ccccc3)CC2)CC1	i
Cc1ccc(C2=NC3(CCN(C(=O)c4ccc(N(C)C)cc4)CC3)ON2)cc1	i
O=C(c1nc(-c2ccc(Cl)nc2)c2cnccn12)N1CCOCC1	5.0%
CCN(Cc1ccncc1)Cc1cn(-c2ccccc2)nn1	-15.0%
Cc1ccccc1-n1c(SCc2ccc(Cl)cc2)nc2[nH]ncc2c1=O	10µM*
Cn1c(C(=O)NCC2CC2)nc2nc(-c3ccccc3)c(Cl)cc21	-13.1%[44.1 µM]
CC(NC(=O)c1cccc(Nc2nc3ccccc3n3nnnc23)c1)c1ccccc1 (stereo unspecified)	5.4%
COC(=O)[C@@H]1Cc2c([nH]c3ccccc23)[C@H]2C[C@@H](NCCCn3ccnc3)C[C@@H](c3ccc(Cl)c(F)c3)N21	3.16µM*
COc1ccc(CN2C(=Nc3ccccc3)S[C@H]3[C@@H]2[C@@H](O)[C@H](O)C[C@@H]3C(N)=O)cc1	-9.3%[44.1 µM]
COC(=O)CNC(=O)c1nc(-c2ccccc2OC)c2cnccn12	10.3%
SMILES	Pf Dd2 growth
CC(C)CCN1CCCC2(C1)C(=NC1CCCCC1)NC(=O)N2c1cc(F)cc(F)c1 (stereo unspecified)	3.98µM*
COC(=O)C1=C(C)NC(=O)NC1c1ccc(O)cc1 (stereo unspecified)	-7.4%
O=C(NCc1cc2n(n1)CCNC2)c1ccc(Cn2cnnn2)cc1	15.1%
COc1ccc(CNC(=O)C2(c3ccc(NC(C)=O)cc3)CCCCC2)cc1OC	-0.3%
COCCc1nn2c(=O)cc(COC(=O)c3cccs3)nc2s1	45.3%[5.79 µM]
O=C(NCc1ccccc1)C1CCC(=O)N1C1CCN(C(=O)Cc2ccccc2F)CC1 (stereo unspecified)	11.3%
CC1(C)C(=O)N(CC2CCOCC2)[C@H]2CN(Cc3ccccc3)C[C@@H]2[S+]1(=O)[O-]	i
O=C(COc1ccc(F)cc1)N1CCN(C(=O)c2nnn3c2COC(c2ccc(Cl)cc2)C3)CC1 (stereo unspecified)	i
Cc1c(CN2C[C@@H]3C(=O)N(CCCN4CCCC4=O)C(=O)[C@@H]3C2)cnn1C	20.1%
COc1ccc(C(=O)N[C@@H]2CCC[C@@H]2C(=O)NCc2ccccc2C)cc1	i
Cn1c(C(=O)N2CCCC2)cc2c1CCN(Cc1ccccc1)C2	-5.6%
O=C(CN1C(=O)NC2(CCOCC2)C1=O)NCCC1=CCCCC1	-13.7%
CNC(=O)[C@@H](CC(C)C)N1CCC[C@H]1C(=O)N1CCCC1	12.3%[44.1 µM]
CC(C)c1cc(C(=O)NC(C)c2nc(-c3cccnc3)no2)on1 (stereo unspecified)	-19.0%
Cc1ccc(C(=O)c2oc3ccccc3c2NC(=O)c2nc(S(C)(=O)=O)ncc2Cl)cc1F	33.5%
COc1cccc(CC(=O)NCc2nnc3cc(-c4nc(C5CC5)no4)ccn23)c1	6.31µM*
COc1ccc(-n2c(=O)c3sc4ccccc4c3n(C)c2=O)cc1	36.0%
Cc1ccc(NC(=O)C(Cc2ccccc2)NS(=O)(=O)c2cccs2)cc1Cl (stereo unspecified)	12.1%
O=C(Cn1nc(-c2ccc(Cl)cc2)c2ccccc2c1=O)Nc1cccc(C(F)(F)F)c1	16.1%
O=C(c1ccccc1)N1CCC(Cc2nc(-c3ccncc3)n[nH]2)CC1	1.26µM*
COc1cccc(NC(=O)c2sc3nc(C)c(C(=O)Nc4ccc(C)cc4C)c(-c4ccc(C)o4)c3c2N)c1	11.2µM*
CC(C)(C)c1ccc(-c2cc(C[C@H]3CNCC[C@H]3CC(=O)N3CCN(c4ccc(F)cc4)CC3)no2)cc1	i
Cc1ccc(NC(=O)Cn2nc(C)c3nn(-c4ccc(Cl)cc4)c(C)c3c2=O)cc1F	47.8%
Cn1cccc1CN1CCC2(C1)C(=NC1CCCC1)NC(=O)N2c1cc(F)cc(F)c1 (stereo unspecified)	8.91µM*
Cc1ccc(CN2CCC(CNC(=O)c3cc4ccc5cccnc5c4[nH]3)CC2)cc1	3.55µM*
COCCNC(=O)c1ccc(N2CC3CC(C2)[C@H]2CCCC(=O)N2C3)nc1 (stereo partly specified)	-19.7%
